Screening results: PubChem, several laboratories
CYP2C9 inh – blocks human cytochrome P450 2C9. P11712. CYP2C9 Supersomes, luciferin-H conversion, luminescence. inhibition, % at 5 µM. 20% of 96,000 active;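 active = blocking of liver enzyme CYP2C9 beyond about 50% at 5 µM, limit read from the data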
Target sequence (P11712 whole entry, looked up): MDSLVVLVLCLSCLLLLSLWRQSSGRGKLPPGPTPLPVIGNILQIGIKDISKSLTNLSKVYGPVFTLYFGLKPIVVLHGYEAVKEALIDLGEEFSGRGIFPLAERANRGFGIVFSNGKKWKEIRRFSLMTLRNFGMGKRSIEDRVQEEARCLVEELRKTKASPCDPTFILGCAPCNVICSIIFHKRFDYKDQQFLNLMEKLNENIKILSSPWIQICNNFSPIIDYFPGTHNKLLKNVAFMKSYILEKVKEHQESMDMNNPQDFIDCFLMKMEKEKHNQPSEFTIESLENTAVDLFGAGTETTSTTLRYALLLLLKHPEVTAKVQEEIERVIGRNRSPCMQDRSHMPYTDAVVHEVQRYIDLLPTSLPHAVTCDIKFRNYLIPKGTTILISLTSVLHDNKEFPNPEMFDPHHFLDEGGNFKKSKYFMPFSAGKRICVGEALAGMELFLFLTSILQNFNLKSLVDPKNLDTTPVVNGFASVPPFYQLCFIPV
CYP2C19 act – cytochrome P450 2C19 (human) activation; P33261; recombinant CYP2C19, luciferin-H EGE luminescence; active compounds read high; 0 = fully inhibited enzyme, 1 = untreated enzyme; activation factor at 5 µM; 96,000 tested, under 10 active; AID 1025;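 active = activation factor of at least 2 at 5 µM in the primary screen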;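 also: 0 = wells with 2.5 mM tranylcypromine and 1 = vehicle-only wells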
sEH inh – blocks human soluble epoxide hydrolase activity | P34913 | recombinant human sEH enzymatic activity assay | inhibition, % at 2 µM | 0.34% of 91,000 active | AID 707; in the data active = inhibition above about 80%
CYP2C19 inh – human CYP2C19 inhibition. 21% of 96,000 active. inhibition, % at 5 µM. AID 778. CYP2C19 Supersomes, luciferin-H EGE luminescence, 30 min;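 active = CYP2C19 inhibition above a set limit at 5 µM in the primary screen, cut at about 50% in these data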;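 also: plate controls were negative control wells for no effect and 2.5 mM tranylcypromine positive control for full effect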
sEH act – activators of human soluble epoxide hydrolase; AID 717; purified human sEH enzymatic activity, activator screen; 0.04% of 91,000 active; activation, % at 2 µM; P34913; in the data active = activation above about 37%
CYP2C9 activ – CYP2C9 (human) activation; P11712; 1.4% of 96,000 active; activation factor at 5 µM; AID 1024; recombinant CYP2C9, luciferin-H conversion, luminescence; active compounds read high; factor 1 = untreated enzyme, 0 = blocked;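 active = activation factor of 2 or more for CYP2C9 at a 5 µM dose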;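 also: 0 = sulfaphenazole-blocked wells and 1 = vehicle-only wells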
Starred values were filed as active, the others as inactive. This is a sample that favours compounds with a hit; in the whole collection about 27% have one here.

What do the screens show for `C=CCOc1ccc(C2C(C(=O)c3ccco3)=C(O)C(=O)N2Cc2cccnc2)cc1` (stereo not given)?
CYP2C9 inh: 39; CYP2C19 act: 1; sEH inh: 13; CYP2C19 inh: 2; sEH act: -12; CYP2C9 activ: 0.6

How did COc1ccc(CCNC(=O)C(C)Sc2ccccc2)cc1OC (stereo not given) do in these assays?
CYP2C9 inh: 64*; CYP2C19 act: 0.4; sEH inh: -3; CYP2C19 inh: 56*; sEH act: 5; CYP2C9 activ: 0.4

Results for CC(C)CC(NC(=O)C1CCC(C)CC1)C(=O)NCc1cccnc1 (stereo not given) ?
CYP2C9 inh: 54*; CYP2C19 act: 0.7; sEH inh: -8; CYP2C19 inh: 30; sEH act: 6; CYP2C9 activ: 0.5

How did CCOc1ccc2nc(NC(=O)C3CCCN(S(=O)(=O)c4cccs4)C3)sc2c1 (stereo not given) do in these assays?
CYP2C9 inh: 60*; CYP2C19 act: 0.5; CYP2C19 inh: 50*; CYP2C9 activ: 0.4

What do the screens show for `O=C(CCC(=O)OCC(=O)c1cccc([N+](=O)[O-])c1)Nc1ccccc1Cl`?
CYP2C9 inh: -16; CYP2C19 act: 1.1; sEH inh: 14; CYP2C19 inh: -7; sEH act: -12; CYP2C9 activ: 1.2

Results for CC1CCCN(S(=O)(=O)c2ccc(NC(=O)Cn3nnc(-c4ccccc4F)n3)cc2)C1 (stereo not given) ?
CYP2C9 inh: 99*; CYP2C19 act: 0.4; sEH inh: 57; CYP2C19 inh: 62*; sEH act: -57; CYP2C9 activ: 0

How did Cc1ccc(N(C(=O)C2CCCO2)C2C=CS(=O)(=O)C2)cc1Cl (stereo not given) do in these assays?
CYP2C9 inh: -8; CYP2C19 act: 1.1; CYP2C19 inh: -13; CYP2C9 activ: 1.1

What do the screens show for `CC(Nc1nc(N2CCN(S(C)(=O)=O)CC2)nc2ccccc12)c1ccccc1` (stereo not given)?
sEH inh: 28; sEH act: -25

Results for CCOc1ccccc1NC(=O)c1ccc(F)c(S(=O)(=O)N2CCC3(CC2)OCCO3)c1 ?
CYP2C9 inh: 58*; CYP2C19 act: 0.4; sEH inh: -3; CYP2C19 inh: 58*; sEH act: 5; CYP2C9 activ: 0.4

Results for CC(C)(C)NC(=O)CSc1nc(-c2ccccc2)c(-c2ccccc2)[nH]1 ?
CYP2C9 inh: 12; CYP2C19 act: 0.9; sEH inh: 4; CYP2C19 inh: 11; sEH act: -1; CYP2C9 activ: 0.9

What do the screens show for `O=S(=O)(Nc1cccc(C(F)(F)F)c1)c1cccnc1`?
CYP2C9 inh: -12; CYP2C19 act: 0.8; CYP2C19 inh: 18; CYP2C9 activ: 1.1

What do the screens show for `COc1ccc(OCCSc2nc3ccccc3n2CC(=O)O)cc1`?
CYP2C9 inh: -20; CYP2C19 act: 1.2; sEH inh: 3; CYP2C19 inh: -16; sEH act: -2; CYP2C9 activ: 1.2

What do the screens show for `CCOC(=O)N1CCN(S(=O)(=O)c2cc(-c3nn4c(C)nnc4c4ccccc34)ccc2C)CC1`?
CYP2C9 inh: 80*; CYP2C19 act: 0.4; sEH inh: 8; CYP2C19 inh: 56*; sEH act: -8; CYP2C9 activ: 0.2

What do the screens show for `Cc1oc2cc3oc(=O)c4c(c3cc2c1C)CCC4`?
CYP2C9 inh: -4; CYP2C19 act: 0.4; sEH inh: 3; CYP2C19 inh: 63*; sEH act: -4; CYP2C9 activ: 1

What do the screens show for `Cc1cccc(-c2nsc(SCC(=O)N3CCCC3)n2)c1`?
CYP2C9 inh: -11; CYP2C19 act: 0.5; sEH inh: 4; CYP2C19 inh: 50*; sEH act: -5; CYP2C9 activ: 1.1

How did CCCCN(CCCNC(=O)c1c(C)cc(=O)oc1C)c1ccccc1 do in these assays?
CYP2C9 inh: 90*; CYP2C19 act: 0.5; sEH inh: 1; CYP2C19 inh: 51*; sEH act: 0; CYP2C9 activ: 0.1

What do the screens show for `Nn1c(SCC(=O)NCCC2=CCCCC2)nnc1C(F)(F)F`?
CYP2C9 inh: 23; CYP2C19 act: 0.5; sEH inh: 0; CYP2C19 inh: 49; sEH act: 1; CYP2C9 activ: 0.8

What do the screens show for `O=C(Nc1ccc(OCC(=O)N2CCN(S(=O)(=O)c3ccccc3)CC2)cc1)c1ccco1`?
CYP2C9 inh: 3; CYP2C19 act: 1; sEH inh: 26; CYP2C19 inh: -3; sEH act: -25; CYP2C9 activ: 1

How did Cc1ccc(-c2noc(CCC(=O)NCCN3CCc4ccccc4C3)n2)cc1 do in these assays?
CYP2C9 inh: 72*; CYP2C19 act: 0.2; sEH inh: 1; CYP2C19 inh: 84*; sEH act: 3; CYP2C9 activ: 0.3

What do the screens show for `CCOC(=O)Cn1c(-c2cccnc2Cl)nc2cc(Cl)c(Cl)cc21`?
CYP2C9 inh: 24; CYP2C19 act: 0.9; sEH inh: 9; CYP2C19 inh: 10; sEH act: -6; CYP2C9 activ: 0.8

Results for COc1ccc(-n2nnc3c(SCC(=O)Nc4ccc5c(c4)OCCO5)ncnc32)cc1 ?
CYP2C9 inh: 40; CYP2C19 act: 0.9; sEH inh: 40; CYP2C19 inh: 10; sEH act: -41; CYP2C9 activ: 0.6

How did O=C(C1CC1)N1CCc2cc(Br)cc(S(=O)(=O)NCC3COc4ccccc4O3)c21 (stereo not given) do in these assays?
CYP2C9 inh: 59*; CYP2C19 act: 0.1; CYP2C19 inh: 91*; CYP2C9 activ: 0.4

Results for Cc1ccc(-c2nc(SCC(=O)NCCN3C(=O)CSC3=O)[nH]c2-c2ccc(C)cc2)cc1 ?
CYP2C9 inh: 64*; CYP2C19 act: 1; sEH inh: -4; CYP2C19 inh: -1; sEH act: 5; CYP2C9 activ: 0.4

What do the screens show for `CC1(C)Cc2c(C#N)c(NC3CCCCC3)nc(-c3ccco3)c2CO1`?
CYP2C9 inh: 60*; CYP2C19 act: 0.9; CYP2C19 inh: 6; CYP2C9 activ: 0.4

How did CCOCCc1nnc(NC(=O)CSc2ccccc2)s1 do in these assays?
CYP2C9 inh: 15; CYP2C19 act: 0.8; sEH inh: 0; CYP2C19 inh: 19; sEH act: -2; CYP2C9 activ: 0.9

How did Cc1ccc(Cn2nnnc2CN2CCC(c3nc4ccc(Cl)cc4[nH]3)CC2)cc1 do in these assays?
CYP2C9 inh: 90*; CYP2C19 act: 0.1; sEH inh: 3; CYP2C19 inh: 89*; sEH act: -5; CYP2C9 activ: 0.1

Results for O=C(c1cc2sccc2n1Cc1ccccc1)N1CCc2ccccc21 ?
CYP2C9 inh: 63*; CYP2C19 act: 0.9; sEH inh: 9; CYP2C19 inh: 13; sEH act: -6; CYP2C9 activ: 0.4

How did CCc1nn(-c2cc(Cl)ccc2OC)c2c1C(=O)CCC2 do in these assays?
CYP2C9 inh: 16; CYP2C19 act: 0.7; sEH inh: -4; CYP2C19 inh: 34; sEH act: 2; CYP2C9 activ: 0.8

Results for COc1ccc(C2=CC(c3ccc(Cl)cc3)n3cnnc3N2)cc1OC (stereo not given) ?
CYP2C9 inh: 40; CYP2C19 act: 0.7; CYP2C19 inh: 25; CYP2C9 activ: 0.6

What do the screens show for `COC(=O)c1cc(-c2c(C)nn(-c3ccccc3)c2C)n[nH]1`?
CYP2C9 inh: -5; CYP2C19 act: 1.1; sEH inh: 12; CYP2C19 inh: -5; sEH act: -7; CYP2C9 activ: 1
